From PubChem BioAssay (NCATS)
Unmarked numbers belong to inactive results. The rule behind the calls is not given here.

Tested on: HIV-1 nucleocapsid protein NCp7 (binding to TG oligonucleotide)
Test: HIV Nucleocapsid (AID 346);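 note: potency is for inhibitors that block NC binding and lower polarization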
Details: HIV-1 NC / fluorescein-TGTGTGTG probe, fluorescence polarization
Outline: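 NCp7 100 nM + fluorescein TG4xF 10 nM; Hepes pH 7.5/250mM NaCl/1uM ZnCl2/0.004% PEG 20000; 1 hr RT; FP, 45 s exposure; oligo-only wells as negative control.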
Potency is the fitted concentration of half-maximal effect.

| SMILES | Potency |
| --- | --- |
| c1cncc(CNc2ncnc3ccc(-c4ccoc4)cc23)c1 | > 20 µM |
| Cc1cnc(CNc2ncncc2-c2ccc(N(C)C)cc2)cn1 | > 20 µM |
| COc1ccccc1-c1cncnc1NCCN1CCOCC1 | > 20 µM |
| COCCNc1nc(-c2ccccc2CN(C)C)nc2ccccc12 | > 20 µM |
| N#Cc1cccc(-c2nc(NCc3cccs3)c3ccccc3n2)c1 | > 20 µM |
| Cc1cccc(CNc2ncncc2-c2cccc(C#N)c2)c1 | > 20 µM |
| COc1ccc(NC(=O)N2CCCC3(CCN(S(=O)(=O)c4ccccc4)CC3)C2)cc1 | > 20 µM |
| CN(Cc1ccco1)c1cc(-c2ccccc2C(F)(F)F)ncn1 | > 20 µM |
| COc1ccccc1CNc1ncnc2ccc(-c3ccc(C(=O)N(C)C)cc3)cc12 | > 20 µM |
| CC(C)NC(=O)N1CCCC2(CCN(C(=O)c3ccncc3)CC2)C1 | > 20 µM |
| N#Cc1cccc(-c2ccc3ncnc(N4CCNCC4)c3c2)c1 | > 20 µM |
| O=C(c1cnccn1)N1CCC2(CCCN(c3ccc(-c4ccccc4)cc3)C2)CC1 | > 20 µM |
| Cn1cc(-c2nc3cnc(Oc4ccccc4)nc3n(Cc3cccs3)c2=O)c2ccccc21 | > 20 µM |
| O=C(Nc1cccc(F)c1)N1CCC2(CC1)CCN(C(=O)c1ccco1)CC2 | > 20 µM |
| O=C(c1cc(C(F)(F)F)cc(C(F)(F)F)c1)N1CCC2(CC1)CN(c1ncccn1)C2 | > 20 µM |
| COCC(=O)N1CCC2(CC1)CN(c1cccc(-c3ccccc3)c1)C2 | > 20 µM |
| c1nc(N2CCNCC2)c2cc(-c3ccoc3)ccc2n1 | > 20 µM |
| COCCn1c(=O)c(-c2cccc(C#N)c2)nc2cnc(N3CCNCC3)nc21 | > 20 µM |
| COc1ccc2[nH]cc(CCNc3cc(-c4ccccc4OC)ncn3)c2c1 | > 20 µM |
| O=S(=O)(c1ccccc1)N1CCC2(CCCN(c3cccc(-c4ccccc4)c3)C2)CC1 | > 20 µM |

| SMILES | Potency |
| --- | --- |
| CN(C)C(=O)c1ccc(-c2nc(NCc3ccccc3)c3ccccc3n2)cc1 | > 20 µM |
| COc1cccc(Nc2ncc3ncc(=O)n(CCc4ccccc4)c3n2)c1 | > 4 µM |
| COc1ccc(NC(=O)N2CC[C@@]3(CCCN(C(=O)c4ccco4)C3)C2)cc1 | > 20 µM |
| Cc1cccc(CNc2ccnc(-c3ccccc3C(F)(F)F)n2)c1 | > 20 µM |
| CCNc1ncc2nc(C)c(=O)n(CCC#N)c2n1 | > 20 µM |
| CC(=O)NCCNc1ncnc2ccc(-c3c(C)noc3C)cc12 | > 20 µM |
| CN1CCN(c2ncc3ncc(=O)n(CCc4ccccc4)c3n2)CC1 | > 20 µM |
| COCC(=O)N1CCC[C@@]2(CCN(C(=O)Nc3cccc(C#N)c3)C2)C1 | > 20 µM |
| COc1ncc2nc(CCc3ccccc3)c(=O)n(CCC#N)c2n1 | > 20 µM |
| CC(=O)N1CCC2(CCCN(C(c3ccccc3)c3ccccc3)C2)CC1 | > 20 µM |
| O=C(c1cc(C(F)(F)F)cc(C(F)(F)F)c1)N1CCC[C@@]2(CCN(c3ccncc3)C2)C1 | > 20 µM |
| COc1ccc(-n2c(=O)c(-c3cccs3)nc3cnc(OC)nc32)cc1 | > 20 µM |
| CN(C)c1ncnc2ccc(-c3ccccc3C(F)(F)F)cc12 | > 20 µM |
| COc1ccc(C(=O)N2CCC[C@@]3(CCN(c4ccccn4)C3)C2)cc1 | > 20 µM |
| O=C(Nc1cccc(F)c1)N1CCCC2(CCNCC2)C1 | > 4 µM |
| Cn1c(=O)c(-c2cccc(Cl)c2)nc2cncnc21 | > 20 µM |
| COc1ncc2nc(-c3ccc(Cl)cc3)c(=O)n(CCC#N)c2n1 | > 20 µM |
| O=C(c1cccc(F)c1)N1CCC2(CC1)CN(c1cccc(-c3ccccc3)c1)C2 | > 20 µM |
| Cc1cccc(CNc2cc(-c3ccccc3C)ncn2)c1 | > 20 µM |
| Cc1cnc(CNc2cc(-c3ccc4c(c3)OCO4)ncn2)cn1 | > 20 µM |
